Hit rate of the full screen: of about 5,500 compounds, about 2,000 (36%) were called active. Roughly 18% stayed inconclusive and do not appear here. No stated cut-off is given here; in the data, active means normalized growth mostly below about 0.91 (no sharp cut-off); inconclusive means no clear call, values can overlap the other calls; inactive means mostly above about 0.92. Some of the results follow.
Test: chemical genetic growth profiling, strain panel (AID 1159580);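 further: tested at 20 µM; growth read once vehicle control cultures reached saturation at 30 °C; 1 = growth at the plate median or of vehicle wells; lower values mean less growth of the strain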
Conditions: S. cerevisiae deletion strains, growth OD
[1] = locus YHR030C, strain SLT2, active compounds read low
[2] = locus YJL095W, strain BCK1, active compounds read low

Measured: normalized growth

COc1ccc(-c2cc(=O)c3c(O)c(OC)c(OC)cc3o2)cc1O
active: locus YNL250W, strain rad50, active compounds read low 0.89
inactive: locus YBR021W, strain FUR4, active compounds read low 0.907 | locus YBR229C, strain ROT2, active compounds read low 1.01 | locus YCL029C, strain bik1, active compounds read low 0.937 | locus YDL035C, strain GPR1, active compounds read low 0.929 | locus YDL074C, strain BRE1, active compounds read low 0.878 | locus YDL101C, strain DUN1, active compounds read low 0.997 | locus YDL134C, strain PPH21, active compounds read low 1 | locus YDL185W, strain tfp1, active compounds read low 0.96 | locus YDL192W, strain arf1, active compounds read low 0.951 | locus YDR101C, strain arx1, active compounds read low 0.926 | locus YDR150W, strain NUM1, active compounds read low 0.997 | locus YDR162C, strain NBP2, active compounds read low 1 | locus YDR318W, strain mcm21, active compounds read low 0.99 | locus YDR388W, active compounds read low 0.99 | locus YDR502C, strain sam2, active compounds read low 0.953 | locus YEL061C, strain CIN8, active compounds read low 1 | locus YER110C, active compounds read low 0.974 | locus YER155C, strain BEM2, active compounds read low 1.01 | locus YER167W, strain BCK2, active compounds read low 0.979 | locus YGL078C, strain dbp3, active compounds read low 0.944 | locus YGL086W, strain mad1, active compounds read low 0.935 | locus YGL248W, strain PDE1, active compounds read low 0.993 | locus YGR078C, strain PAC10, active compounds read low 0.969 | locus YGR135W, strain pre9, active compounds read low 0.971 | locus YGR229C, strain SMI1, active compounds read low 0.893 | locus YGR252W, strain gcn5, active compounds read low 0.994 | [1] 0.998 | locus YHR079C, strain IRE1 (second series), active compounds read low 0.978 | locus YHR094C, strain hxt1, active compounds read low 0.995 | locus YHR129C, strain ARP1, active compounds read low 0.978 | locus YHR200W, strain rpn10, active compounds read low 0.985 | locus YIL066C, strain RNR3, active compounds read low 0.964 | locus YIL073C, strain SPO22, active compounds read low 0.873 | locus YIL125W, strain kgd1, active compounds read low 0.959 | locus YIR030C, strain dcg1, active compounds read low 0.993 | [2] 0.991 | locus YJL134W, strain LCB3, active compounds read low 0.998 | locus YJL168C, strain set2, active compounds read low 0.993 | locus YJL187C, strain SWE1 (second series), active compounds read low 0.952 | locus YJR043C, strain POL32, active compounds read low 0.954 | locus YJR075W, strain HOC1, active compounds read low 0.983 | locus YKL009W, strain mrt4, active compounds read low 0.943 | locus YKL068W, active compounds read low 0.969 | locus YKL085W, strain MDH1 (second series), active compounds read low 0.985 | locus YKL085W, strain MDH1, active compounds read low 0.985 | locus YKL190W, strain CNB1, active compounds read low 1.01 | locus YKR001C, strain vps1, active compounds read low 0.943 | locus YLR039C, strain RIC1, active compounds read low 0.96 | locus YLR058C, strain SHM2, active compounds read low 1 | locus YLR102C, strain apc9, active compounds read low 0.988 | locus YLR262C, strain YPT6, active compounds read low 0.989 | locus YLR268W, strain sec22, active compounds read low 0.902 | locus YLR330W, strain CHS5, active compounds read low 0.983 | locus YLR342W, strain FKS1 (second series), active compounds read low 0.944 | locus YLR371W, strain rom2, active compounds read low 0.985 | locus YLR418C, strain cdc73, active compounds read low 0.928 | locus YML016C, strain PPZ1, active compounds read low 1 | locus YML032C, strain rad52, active compounds read low 0.971 | locus YML124C, strain tub3, active compounds read low 0.998 | locus YMR078C, strain ctf18, active compounds read low 0.988 | locus YMR223W, strain ubp8, active compounds read low 0.99 | locus YMR263W, strain SAP30, active compounds read low 1.05 | locus YMR307W, strain GAS1, active compounds read low 0.998 | locus YNL067W, strain RPL9B, active compounds read low 0.965 | locus YNL153C, strain GIM3, active compounds read low 0.969 | locus YNL233W, strain BNI4, active compounds read low 0.928 | locus YNL271C, strain bni1, active compounds read low 0.993 | locus YNL298W, strain CLA4, active compounds read low 0.996 | locus YNL307C, strain MCK1, active compounds read low 0.975 | locus YNR052C, strain pop2, active compounds read low 0.973 | locus YOL012C, strain htz1 1.07 | locus YOL147C, strain pex11, active compounds read low 0.97 | locus YOR061W, strain CKA2, active compounds read low 0.98 | locus YOR069W, strain VPS5, active compounds read low 0.999 | locus YOR136W, strain idh2, active compounds read low 0.98 | locus YOR144C, strain elg1, active compounds read low 0.991 | locus YOR184W, strain ser1, active compounds read low 0.897 | locus YOR316C, strain cot1, active compounds read low 0.991 | locus YPL055C, strain LGE1, active compounds read low 0.941 | locus YPR119W, strain clb2, active compounds read low 0.995 | locus YPR141C, strain kar3, active compounds read low 1 | locus YPR163C, strain tif3, active compounds read low 0.992 | locus YPR167C, strain met16, active compounds read low 0.991 | strain wtn01, active compounds read low 0.92

COc1ccc(-c2cc(=O)c3c(OC)c(OC)c(OC)c(OC)c3o2)cc1OC
inactive: locus YAL021C, strain ccr4, active compounds read low 1 | locus YAL026C, strain drs2, active compounds read low 1 | locus YAL030W, strain snc1, active compounds read low 0.999 | locus YBL061C, strain skt5, active compounds read low 1 | locus YBR009C, strain hhf1, active compounds read low 1.02 | locus YBR023C, strain chs3, active compounds read low 1.01 | locus YBR171W, strain sec66, active compounds read low 1 | locus YBR231C, strain swc5, active compounds read low 0.997 | locus YBR279W, strain paf1, active compounds read low 0.998 | locus YCL011C, strain gbp2, active compounds read low 0.988 | locus YCL016C, strain dcc1, active compounds read low 0.993 | locus YCL069W, strain vba3, active compounds read low 1.02 | locus YCR088W, strain abp1, active compounds read low 0.996 | locus YDL005C, strain med2, active compounds read low 1 | locus YDL040C, strain nat1, active compounds read low 0.999 | locus YDR001C, strain nth1, active compounds read low 0.991 | locus YDR069C, strain doa4, active compounds read low 1.01 | locus YDR137W, strain rgp1, active compounds read low 1.03 | locus YDR159W, strain sac3, active compounds read low 0.96 | locus YDR195W, strain ref2 0.952 | locus YDR297W, strain sur2, active compounds read low 0.986 | locus YDR334W, strain swr1, active compounds read low 1.01 | locus YDR335W, strain msn5, active compounds read low 1.02 | locus YDR392W, strain spt3, active compounds read low 1.01 | locus YEL003W, strain gim4, active compounds read low 1.01 | locus YEL037C, strain rad23, active compounds read low 0.997 | locus YEL061C, strain CIN8 (second series), active compounds read low 0.999 | locus YER015W, strain faa2, active compounds read low 0.992 | locus YER016W, strain bim1, active compounds read low 0.993 | locus YER111C, strain swi4, active compounds read low 1 | locus YER155C, strain BEM2 (second series), active compounds read low 0.996 | locus YFR010W, strain ubp6, active compounds read low 1.02 | locus YGL167C, strain pmr1, active compounds read low 1.01 | locus YGL173C, strain kem1, active compounds read low 1.01 | locus YGL227W, strain vid30, active compounds read low 0.985 | locus YGL240W, strain doc1, active compounds read low 0.994 | locus YGL253W, strain hxk2, active compounds read low 0.994 | locus YHR013C, strain ard1, active compounds read low 0.973 | locus YHR027C, strain rpn1, active compounds read low 1 | [1] 1.01 | locus YHR079C, strain IRE1, active compounds read low 1.01 | locus YHR142W, strain chs7, active compounds read low 1.01 | locus YJL092W, strain hpr5, active compounds read low 0.996 | locus YJL095W, strain BCK1 (second series), active compounds read low 0.992 | [2] 0.963 | locus YJL115W, strain asf1, active compounds read low 0.988 | locus YJL129C, strain trk1, active compounds read low 1.01 | locus YJL154C, strain vps35, active compounds read low 0.983 | locus YJL164C, strain tpk1, active compounds read low 1 | locus YJL166W, strain qcr8, active compounds read low 0.998 | locus YJR066W, strain TOR1, active compounds read low 0.976 | locus YKL160W, strain elf1, active compounds read low 0.997 | locus YKR026C, strain gcn3, active compounds read low 0.997 | locus YKR091W, strain srl3, active compounds read low 0.996 | locus YLL001W, strain dnm1, active compounds read low 0.996 | locus YLL026W, active compounds read low 0.991 | locus YLL041C, strain sdh2, active compounds read low 0.991 | locus YLR027C, strain aat2, active compounds read low 1 | locus YLR113W, strain HOG1, active compounds read low 0.941 | locus YLR221C, strain rsa3, active compounds read low 0.996 | locus YLR258W, strain gsy2, active compounds read low 1.01 | locus YLR262C, strain YPT6 (second series), active compounds read low 1.04 | locus YLR320W, strain mms22, active compounds read low 1 | locus YLR342W, strain FKS1, active compounds read low 0.998 | locus YLR357W, strain rsc2, active compounds read low 0.957 | locus YLR370C, strain arc18, active compounds read low 0.988 | locus YLR384C, strain iki3, active compounds read low 0.981 | locus YML120C, strain ndi1, active compounds read low 1.01 | locus YMR058W, strain fet3, active compounds read low 0.995 | locus YMR125W, strain sto1, active compounds read low 1 | locus YMR129W, active compounds read low 0.994 | locus YMR205C, strain PFK2, active compounds read low 1.02 | locus YMR231W, strain pep5, active compounds read low 1 | locus YNL071W, strain lat1, active compounds read low 0.998 | locus YNL183C, strain NPR1, active compounds read low 0.926 | locus YNL209W, strain ssb2, active compounds read low 1 | locus YNL248C, strain rpa49, active compounds read low 0.995 | locus YNL322C, strain KRE1 (second series), active compounds read low 0.994 | locus YNR049C, strain mso1, active compounds read low 1.01 | locus YOR001W, strain rrp6, active compounds read low 0.982 | locus YOR070C, strain gyp1, active compounds read low 0.988 | locus YOR080W, strain dia2, active compounds read low 0.989 | locus YOR083W, strain WHI5, active compounds read low 1 | locus YOR106W, strain vam3, active compounds read low 1.01 | locus YOR231W, strain MKK1, active compounds read low 1.02 | locus YOR265W, strain rbl2, active compounds read low 1.02 | locus YOR270C, strain vph1, active compounds read low 1.07 | locus YOR290C, strain snf2, active compounds read low 0.988 | locus YPL051W, strain arl3, active compounds read low 0.974 | locus YPL078C, strain atp4, active compounds read low 0.985 | locus YPL106C, strain sse1, active compounds read low 0.962 | locus YPL240C, strain hsp82, active compounds read low 1 | locus YPL256C, strain CLN2, active compounds read low 0.991
